Results filed as inconclusive are left out. Activity calls are given as the source filed them. Rule for the calls, unless noted: active = hit-call score of the fitted dose curve at least 0.9, where 1 is the maximum; inactive = score below 0.9.

Assay [1] concerns the target Myc proto-oncogene protein (Homo sapiens) (UniProt P01106). Description: ATG_Myc_CIS: Attagene CIS-FACTORIAL HepG2 Assay for human Myelocytomatosis (Myc) Proto-Oncogene Transcription Factor (AID 2282990). The conditions noted are these: HepG2, Attagene cis-reporter transcription factor activity; actives raise or lower the signal. The method, boiled down:
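HepG2, transient MRTU transfection (cis promoters, endogenous TFs); 24 h dosing; TriZol RNA → oligo(dT) RT → PCR → 6-FAM primer extension → HpaI cut → CE. Bidirectional fit vs DMSO.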

Assay [2] is described as follows: ATG_NF_kB_CIS: Attagene CIS-FACTORIAL HepG2 Assay for human Nuclear Factor Kappa B (NF-kB) (AID 2282991). As to conditions: HepG2 Attagene cis-factorial NF-kB reporter mRNA; actives raise or lower the signal. The method, boiled down: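 HepG2 cells transfected with cis-promoter-driven reporter units, so endogenous transcription factor activity is measured. Reporter mRNA quantified 24 h after dosing by RT-PCR and capillary electrophoresis, with bidirectional fitting against DMSO.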

A short description of assay [3]: ATG_NRF2_ARE_CIS: Attagene CIS-FACTORIAL HepG2 Assay for human Nuclear Factor Erythroid 2 Related Factor 2 (NFR2) response to Antioxidant Response Elements (ARE) (AID 2282992). As to conditions: HepG2 Attagene ARE/NRF2 reporter, transcription factor activity; actives raise or lower the signal. The method, boiled down:
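Endogenous transcription factor activity read out as reporter transcript levels (RT-PCR plus capillary electrophoresis, fluorescence) in transiently transfected HepG2 cells. Measured at 24 h after dosing; gain or loss of signal fitted versus DMSO.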

Assay [4] is described as follows: ATG_Oct_MLP_CIS: Attagene CIS-FACTORIAL HepG2 Assay for human Octamer-Binding Transcription Factor (Oct) (AID 2282993). As to conditions: HepG2 Attagene cis-factorial Oct reporter, mRNA; actives raise or lower the signal. The method, boiled down: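 Readout is reporter transcript level from RT-PCR with fluorescent primer extension and capillary electrophoresis, fitted in both directions against DMSO. Transfected HepG2 reporter units report endogenous factor activity after 24 h dosing.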

The target in assay [5] is Cellular tumor antigen p53 (Homo sapiens) (UniProt P04637). Description: ATG_p53_CIS: Attagene CIS-FACTORIAL HepG2 Assay for human p53 Transcription Factor (AID 2282994). As to conditions: HepG2 p53 cis-element reporter, Attagene mRNA; actives raise or lower the signal. The method, boiled down: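 Endogenous p53 activity read in transiently transfected HepG2 from a cis-element-driven reporter transcript after 24 h exposure. RNA reverse-transcribed, PCR-amplified, fluorescently labelled and sized by capillary electrophoresis; gain or loss fitted against DMSO baseline.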

A short description of assay [6]: BSK_3C_TissueFactor: BioMAP Diversity Plus: 3C Assay for Tissue Factor Biomarker Activity (AID 2282997). As to conditions: BioMAP 3C HUVEC, tissue factor biomarker readout; actives raise or lower the signal. The method, boiled down: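 Readout: Tissue Factor ELISA. Cells: human primary umbilical vein endothelium. Time: 24 h after dosing. Analysis: bidirectional fit, DMSO baseline.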

Assay [7] can be described thus: BSK_3C_uPAR: BioMAP Diversity Plus: 3C Assay for Urokinase-type plasminogen activator receptor (uPAR) Biomarker Activity (AID 2282998). The conditions noted are these: BioMAP 3C HUVEC, uPAR biomarker ELISA; actives raise or lower the signal. In short, it runs like this: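 Cell-surface uPAR on HUVEC (3C system) read by ELISA at 24 h post-treatment, with DMSO as baseline and fitting in both directions. Parallel cultures stained with SRB to flag overt cytotoxicity.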

Assay [8] is described as follows: BSK_3C_VCAM1: BioMAP Diversity Plus: 3C Assay for Vascular cell adhesion molecule 1 (VCAM1) Biomarker Activity (AID 2282999). As to conditions: BioMAP 3C HUVEC, VCAM1 ELISA, cytokine-stimulated; actives raise or lower the signal. The method, boiled down: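 Activity fitted in both directions relative to DMSO, with ELISA measurement of the surface marker on primary HUVEC (3C) at 24 h post-treatment; parallel SRB staining (0.1% SRB, TCA-fixed, 560 nm) flagged overt cytotoxicity.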

Assay [9] in a line: BSK_4H_Eotaxin3: BioMAP Diversity Plus: 4H Assay for Eotaxin 3 Biomarker Activity (AID 2283000).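 For outcome: CCL26 protein level quantified by ELISA in parallel with SRB cytotoxicity check.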 The conditions noted are these: primary human endothelial cells (HUVEC); actives raise or lower the signal. In short, it runs like this: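 HUVEC, 24 h post-dose, ELISA for Eotaxin-3/CCL26. Gain or loss of signal fitted bidirectionally vs DMSO baseline.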
For assay [10], the target named is human Peroxisome Proliferator-activated Receptor alpha (PPARa), PPARA (gene 5465) (UniProt Q07869). Description: ATG_PPARa_TRANS: Attagene TRANS-FACTORIAL HepG2 Assay for human Peroxisome Proliferator-activated Receptor alpha (PPARa) (AID 2283001; active = hit-call score of the fitted dose curve at least 0.9, where 1 is the maximum). In short, it runs like this: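 Transfected HepG2 cells treated with test chemical for 24 h. RNA isolated, reverse-transcribed with oligo(dT), PCR-amplified, FAM-labelled and HpaI-digested. Fragments sized by capillary electrophoresis; gain-of-signal fit relative to DMSO.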

Assay [11] has as its target human Peroxisome Proliferator-activated Receptor delta (PPARd), PPARD (gene 5467) (UniProt Q03181). The experiment in a line: ATG_PPARd_TRANS: Attagene TRANS-FACTORIAL HepG2 Assay for human Peroxisome Proliferator-activated Receptor delta (PPARd) (AID 2283002; active = hit-call score of the fitted dose curve at least 0.9, where 1 is the maximum). The method, boiled down: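 Transient HepG2 transfection (multiple GAL4-UAS RTUs, chimeric receptor-Gal4); 24 h dosing; total RNA → oligo(dT) RT → PCR → 6-FAM primer extension → HpaI cut → CE. Positive direction vs DMSO.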

In assay [12] the target is human Retinoic Acid Receptor beta (RARb), RARB (gene 5915) (UniProt P10826). The experiment in a line: ATG_RARb_TRANS: Attagene TRANS-FACTORIAL HepG2 Assay for human Retinoic Acid Receptor beta (AID 2283004; active = hit-call score of the fitted dose curve at least 0.9, where 1 is the maximum). The method, boiled down:
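HepG2 cells transiently transfected with multiplexed GAL4-UAS reporter units expressing chimeric NR–Gal4 fusions; 24 h compound exposure. Reporter mRNA quantified by RT-PCR, 6-FAM labelling, HpaI digestion and capillary electrophoresis; gain-of-signal fitted against DMSO baseline.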

Assay [13] in a line: BSK_3C_Proliferation: Cell Proliferation Assessment in the BioMAP Diversity Plus: 3C Assay (AID 2283006).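 For AC50: potency may reflect either rise or fall in cell number versus DMSO.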 As to conditions: primary human endothelial cells (HUVEC). The method, boiled down:
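HUVEC, sub-confluent; 48 h chemical exposure; 10% TCA fix, 0.1% SRB stain, A560 total protein. Gain or loss of signal fitted both directions vs DMSO control.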

Assay [14] deals with Nuclear receptor subfamily 1 group I member 2 (Homo sapiens) (UniProt O75469). Description: ATG_PXR_TRANS: Attagene TRANS-FACTORIAL HepG2 Assay for human Pregnane X Receptor (PXR) (AID 2283008; active = hit-call score of the fitted dose curve at least 0.9, where 1 is the maximum). In short, it runs like this:
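Transactivation by exogenous PXR–GAL4 fusion measured as reporter transcript induction after 24 h compound treatment of transfected human HepG2 cells. Read-out via RT-PCR and capillary electrophoresis of labelled fragments, fitted upward relative to DMSO.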

Assay [15] addresses human RAR-related Orphan Receptor gamma (RORg), RORC (gene 6097) (UniProt P51449). The experiment in a line: ATG_RORg_TRANS: Attagene TRANS-FACTORIAL HepG2 Assay for human RAR-related Orphan Receptor gamma (RORg) (AID 2283011; active = hit-call score of the fitted dose curve at least 0.9, where 1 is the maximum). The method, boiled down: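 Readout: reporter transcript induction (RT-PCR, fluorescent primer extension, capillary electrophoresis) after 24 h compound exposure of transiently transfected HepG2 cells carrying a RORg-Gal4 chimera and GAL4-UAS reporters; DMSO served as baseline, with increasing signal fitted.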

For assay [16], the target named is Peroxisome proliferator-activated receptor gamma (Homo sapiens) (UniProt P37231). Description: ATG_PPARg_TRANS: Attagene TRANS-FACTORIAL HepG2 Assay for human Peroxisome Proliferator-activated Receptor-gamma (PPARg) (AID 2283007; active = hit-call score of the fitted dose curve at least 0.9, where 1 is the maximum). In short, it runs like this: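 HepG2 cells are transiently transfected with GAL4-UAS reporter units driven by chimeric NR-Gal4 fusions and dosed for 24 h. Reporter mRNA is quantified by RT-PCR, 6-FAM labelling, HpaI digestion and capillary electrophoresis. Induction is scored against DMSO.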

For assay [17], the target named is human RAR-related Orphan Receptor beta (RORb), RORB (gene 6096) (UniProt Q92753). Description: ATG_RORb_TRANS: Attagene TRANS-FACTORIAL HepG2 Assay for human RAR-related Orphan Receptor beta (RORb) (AID 2283010; active = hit-call score of the fitted dose curve at least 0.9, where 1 is the maximum). In short, it runs like this:
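HepG2, transient MRTU transfection (GAL4-UAS reporters, exogenous NR-Gal4 chimeras); 24 h compound exposure; total RNA → RT-PCR → 6-FAM primer extension → HpaI digest → CE fluorescence. Positive direction vs DMSO baseline.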

Assay [18] has as its target Retinoic acid receptor alpha (Homo sapiens) (UniProt P10276). Description: ATG_RARa_TRANS: Attagene TRANS-FACTORIAL HepG2 Assay for human Retinoic Acid Receptor alpha (RARa) (AID 2283005; active = hit-call score of the fitted dose curve at least 0.9, where 1 is the maximum). In short, it runs like this:
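Reporter transcripts, measured by RT-PCR with fluorescent labeling and capillary electrophoresis after 24 h dosing, reflect activity of an exogenous human RARa–GAL4 fusion in transiently transfected HepG2. Fitted for increase relative to DMSO.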

Assay [19] has as its target human Retinoic Acid Receptor gamma (RARg), RARG (gene 5916) (UniProt P13631). Description: ATG_RARg_TRANS: Attagene TRANS-FACTORIAL HepG2 Assay for human Retinoic Acid Receptor gamma (RARg) (AID 2283009; active = hit-call score of the fitted dose curve at least 0.9, where 1 is the maximum). In short, it runs like this:
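Readout: reporter transcript levels via RT-PCR, 6-FAM primer-extension labelling, HpaI digestion and capillary electrophoresis. Cells: HepG2 carrying transfected RARg-GAL4 chimera plus UAS reporter set. Dosing 24 h; DMSO negative control.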

human Peroxisome Proliferator-activated Receptor delta (PPARd), PPARD (gene 5467), sequence (Q03181 whole entry, looked up, the tested form may be a part): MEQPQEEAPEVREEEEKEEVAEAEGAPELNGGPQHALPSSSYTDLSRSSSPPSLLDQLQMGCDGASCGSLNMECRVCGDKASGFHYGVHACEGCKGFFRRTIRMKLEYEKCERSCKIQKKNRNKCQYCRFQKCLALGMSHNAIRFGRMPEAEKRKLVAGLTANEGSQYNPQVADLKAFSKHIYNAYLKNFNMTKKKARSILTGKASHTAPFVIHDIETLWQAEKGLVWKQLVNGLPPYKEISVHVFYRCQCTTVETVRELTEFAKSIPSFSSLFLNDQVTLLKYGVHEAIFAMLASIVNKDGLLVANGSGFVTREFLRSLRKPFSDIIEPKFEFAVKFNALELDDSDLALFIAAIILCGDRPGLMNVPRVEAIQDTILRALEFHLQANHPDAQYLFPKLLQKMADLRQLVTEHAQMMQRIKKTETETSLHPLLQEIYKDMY
human Retinoic Acid Receptor beta (RARb), RARB (gene 5915), sequence (P10826 whole entry, looked up, the tested form may be a part): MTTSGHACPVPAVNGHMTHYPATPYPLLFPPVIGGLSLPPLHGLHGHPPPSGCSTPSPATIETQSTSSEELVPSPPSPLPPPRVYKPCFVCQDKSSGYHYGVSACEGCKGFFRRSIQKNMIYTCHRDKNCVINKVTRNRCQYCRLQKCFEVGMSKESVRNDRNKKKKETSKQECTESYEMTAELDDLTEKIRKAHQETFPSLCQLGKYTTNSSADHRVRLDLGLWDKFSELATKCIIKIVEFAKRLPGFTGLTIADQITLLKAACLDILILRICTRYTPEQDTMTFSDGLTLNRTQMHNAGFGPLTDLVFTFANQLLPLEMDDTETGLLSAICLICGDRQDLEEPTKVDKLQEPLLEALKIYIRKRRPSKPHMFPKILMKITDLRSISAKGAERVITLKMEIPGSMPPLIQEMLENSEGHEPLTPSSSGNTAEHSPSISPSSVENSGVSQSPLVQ
Myc proto-oncogene protein (Homo sapiens), sequence (P01106 whole entry, looked up): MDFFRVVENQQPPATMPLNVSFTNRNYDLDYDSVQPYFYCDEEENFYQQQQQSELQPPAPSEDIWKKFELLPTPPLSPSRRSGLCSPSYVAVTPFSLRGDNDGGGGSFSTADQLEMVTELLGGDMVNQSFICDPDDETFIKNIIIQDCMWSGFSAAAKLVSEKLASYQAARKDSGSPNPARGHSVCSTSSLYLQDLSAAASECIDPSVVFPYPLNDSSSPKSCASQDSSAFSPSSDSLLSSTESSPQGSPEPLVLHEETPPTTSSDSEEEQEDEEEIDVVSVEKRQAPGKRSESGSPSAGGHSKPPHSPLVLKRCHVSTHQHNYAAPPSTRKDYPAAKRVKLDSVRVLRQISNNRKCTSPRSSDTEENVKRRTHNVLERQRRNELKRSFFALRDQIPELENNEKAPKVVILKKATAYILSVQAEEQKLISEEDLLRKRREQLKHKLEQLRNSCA
human Peroxisome Proliferator-activated Receptor alpha (PPARa), PPARA (gene 5465), sequence (Q07869 whole entry, looked up, the tested form may be a part): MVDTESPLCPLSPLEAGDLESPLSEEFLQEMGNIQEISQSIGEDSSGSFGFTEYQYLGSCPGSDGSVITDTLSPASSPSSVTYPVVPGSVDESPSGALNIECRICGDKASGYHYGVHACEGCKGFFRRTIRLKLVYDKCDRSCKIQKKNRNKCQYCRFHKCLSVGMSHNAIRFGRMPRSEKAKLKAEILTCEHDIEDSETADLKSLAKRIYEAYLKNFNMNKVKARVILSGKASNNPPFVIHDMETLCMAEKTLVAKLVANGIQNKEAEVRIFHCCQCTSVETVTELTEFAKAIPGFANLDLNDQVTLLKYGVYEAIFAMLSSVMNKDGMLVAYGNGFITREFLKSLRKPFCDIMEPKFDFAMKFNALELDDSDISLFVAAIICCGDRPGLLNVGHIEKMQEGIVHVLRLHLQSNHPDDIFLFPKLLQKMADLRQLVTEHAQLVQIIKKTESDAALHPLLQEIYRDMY
human RAR-related Orphan Receptor gamma (RORg), RORC (gene 6097), sequence (P51449 whole entry, looked up, the tested form may be a part): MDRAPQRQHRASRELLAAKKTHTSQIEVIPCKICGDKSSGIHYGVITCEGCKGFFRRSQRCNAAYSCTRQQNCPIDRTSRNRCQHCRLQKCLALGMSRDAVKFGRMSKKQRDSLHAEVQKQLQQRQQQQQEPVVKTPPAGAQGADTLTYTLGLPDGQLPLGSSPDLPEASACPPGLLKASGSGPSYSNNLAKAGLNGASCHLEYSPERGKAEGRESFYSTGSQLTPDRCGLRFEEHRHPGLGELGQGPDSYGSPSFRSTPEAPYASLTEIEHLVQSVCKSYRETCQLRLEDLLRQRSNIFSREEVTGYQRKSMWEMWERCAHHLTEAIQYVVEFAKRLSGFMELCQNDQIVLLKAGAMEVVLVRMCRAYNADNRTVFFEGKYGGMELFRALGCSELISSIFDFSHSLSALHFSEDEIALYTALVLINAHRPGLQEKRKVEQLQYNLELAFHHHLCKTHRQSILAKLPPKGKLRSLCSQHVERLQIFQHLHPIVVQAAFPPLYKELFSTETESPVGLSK
Cellular tumor antigen p53 (Homo sapiens), sequence (P04637 whole entry, looked up): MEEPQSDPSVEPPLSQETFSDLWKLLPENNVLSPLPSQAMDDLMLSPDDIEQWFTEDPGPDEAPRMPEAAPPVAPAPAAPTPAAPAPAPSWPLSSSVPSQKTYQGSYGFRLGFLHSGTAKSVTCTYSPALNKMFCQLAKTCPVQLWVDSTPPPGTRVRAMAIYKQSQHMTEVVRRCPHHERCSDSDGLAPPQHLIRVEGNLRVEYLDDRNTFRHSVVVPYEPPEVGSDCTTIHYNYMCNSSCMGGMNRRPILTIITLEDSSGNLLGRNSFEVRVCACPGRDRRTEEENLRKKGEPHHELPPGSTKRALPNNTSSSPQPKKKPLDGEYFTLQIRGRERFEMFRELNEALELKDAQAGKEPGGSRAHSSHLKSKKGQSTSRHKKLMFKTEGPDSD
Nuclear receptor subfamily 1 group I member 2 (Homo sapiens), sequence (O75469 whole entry, looked up, the tested form may be a part): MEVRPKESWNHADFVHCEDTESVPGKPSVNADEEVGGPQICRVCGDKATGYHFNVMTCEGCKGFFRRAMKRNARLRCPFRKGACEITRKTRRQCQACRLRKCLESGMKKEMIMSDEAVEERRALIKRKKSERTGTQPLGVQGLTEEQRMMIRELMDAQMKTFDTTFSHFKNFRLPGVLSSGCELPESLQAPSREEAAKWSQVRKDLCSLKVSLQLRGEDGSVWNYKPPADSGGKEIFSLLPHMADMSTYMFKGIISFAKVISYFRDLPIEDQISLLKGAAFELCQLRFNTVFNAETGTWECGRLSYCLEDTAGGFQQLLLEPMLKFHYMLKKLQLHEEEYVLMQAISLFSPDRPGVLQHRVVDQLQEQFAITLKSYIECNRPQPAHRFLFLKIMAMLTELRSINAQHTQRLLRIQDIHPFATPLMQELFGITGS
Peroxisome proliferator-activated receptor gamma (Homo sapiens), sequence (P37231 whole entry, looked up, the tested form may be a part): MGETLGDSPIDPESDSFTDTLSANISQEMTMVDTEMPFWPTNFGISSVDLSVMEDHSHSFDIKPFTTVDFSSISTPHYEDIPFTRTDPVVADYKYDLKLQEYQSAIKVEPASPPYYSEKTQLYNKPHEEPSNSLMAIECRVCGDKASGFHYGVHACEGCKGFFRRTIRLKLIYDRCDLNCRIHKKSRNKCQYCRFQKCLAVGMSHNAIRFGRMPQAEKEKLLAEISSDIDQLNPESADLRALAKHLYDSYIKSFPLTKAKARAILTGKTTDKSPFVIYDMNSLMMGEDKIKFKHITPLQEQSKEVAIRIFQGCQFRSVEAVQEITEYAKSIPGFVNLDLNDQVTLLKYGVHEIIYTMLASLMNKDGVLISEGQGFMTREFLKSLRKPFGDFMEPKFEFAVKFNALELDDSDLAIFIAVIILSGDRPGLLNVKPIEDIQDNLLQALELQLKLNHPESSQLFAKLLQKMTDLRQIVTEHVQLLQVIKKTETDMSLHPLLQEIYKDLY
Retinoic acid receptor alpha (Homo sapiens), sequence (P10276 whole entry, looked up, the tested form may be a part): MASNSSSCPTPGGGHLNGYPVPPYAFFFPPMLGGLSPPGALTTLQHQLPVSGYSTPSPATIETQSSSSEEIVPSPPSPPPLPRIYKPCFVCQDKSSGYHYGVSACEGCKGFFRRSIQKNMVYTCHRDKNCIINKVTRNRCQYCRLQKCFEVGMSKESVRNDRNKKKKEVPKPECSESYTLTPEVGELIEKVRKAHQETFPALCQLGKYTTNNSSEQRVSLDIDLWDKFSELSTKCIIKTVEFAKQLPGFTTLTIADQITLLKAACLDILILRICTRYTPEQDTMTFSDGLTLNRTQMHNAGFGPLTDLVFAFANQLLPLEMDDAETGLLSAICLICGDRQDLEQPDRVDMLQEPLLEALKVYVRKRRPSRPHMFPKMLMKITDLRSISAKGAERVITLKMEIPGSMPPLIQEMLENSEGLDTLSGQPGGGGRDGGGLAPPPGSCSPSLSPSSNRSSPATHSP
human Retinoic Acid Receptor gamma (RARg), RARG (gene 5916), sequence (P13631 whole entry, looked up, the tested form may be a part): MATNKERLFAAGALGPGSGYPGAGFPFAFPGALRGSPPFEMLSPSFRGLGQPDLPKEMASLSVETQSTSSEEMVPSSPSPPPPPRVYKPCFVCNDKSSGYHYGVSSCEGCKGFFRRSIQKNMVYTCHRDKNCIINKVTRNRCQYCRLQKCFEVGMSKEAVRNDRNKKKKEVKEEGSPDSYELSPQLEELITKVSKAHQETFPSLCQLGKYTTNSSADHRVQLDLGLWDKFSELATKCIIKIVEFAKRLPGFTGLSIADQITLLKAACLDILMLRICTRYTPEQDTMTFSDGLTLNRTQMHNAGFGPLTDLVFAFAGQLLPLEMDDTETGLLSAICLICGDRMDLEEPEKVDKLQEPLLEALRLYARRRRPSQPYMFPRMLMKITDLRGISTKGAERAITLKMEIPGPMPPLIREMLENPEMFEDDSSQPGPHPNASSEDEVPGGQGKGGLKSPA

As usually defined, the AC50 is the concentration giving half of the maximal activity seen. As for `c1ccc(Oc2ccccc2)cc1`, the call in [1], in [2], in [3], in [4], in assay [5] and in [10] was inactive. Besides, the outcome in assay [11], in [12], in assay [14] and in assay [15] was inactive. The concentration at half-maximal activity (AC50) in assay [6] was 30.7 µM (active); in assay [7], 30.6 µM (active); in [8], 30.7 µM (active); in [9] it was 31.5 µM (active); in assay [13], 31.2 µM (active).
Regarding `CN(C)C(=S)SC(=S)N(C)C`, the compound was called inactive in assay [1], in [2], in assay [4], in assay [5], in [6] and in assay [10]. In addition, the result in assay [11], in assay [17] and in assay [15] was inactive. The half-maximal activity concentration (AC50) in assay [3] is 22.9 µM (active); in assay [7], 31.8 µM (active); in [8] it was 19.9 µM (active); in assay [9], 31.4 µM (active); in assay [13], 19.9 µM (active); in assay [16] it was 20.9 µM (active).
In the case of `CCCCCCCCCCCCCC(=O)OCC(O)CO` (stereo not drawn), the call in [1], in [2], in assay [4], in assay [5], in assay [10] and in assay [11] was inactive. For the same compound, the outcome in assay [12], in [18], in assay [14], in [19] and in assay [15] was inactive. Also, the AC50 in [3] was 112 µM (active).
As for `CC(=O)c1c(C)c([N+](=O)[O-])c(C(C)(C)C)c([N+](=O)[O-])c1C`, the compound was called inactive in [1], in assay [2], in [3], in [4], in assay [5] and in assay [6]. Besides, the outcome in [7], in assay [8], in [9], in assay [11], in [12] and in assay [18] was inactive. For the same compound, the outcome in [13], in assay [16] and in assay [19] was inactive. Further, the AC50 in [14] was 1.84 µM (active).
